Sampled rows, rich in hits. Any-hit rate of the full collection: about 4.3%.
BoNT A protease: inhibitors of Botulinum neurotoxin A light chain protease; actives 0.17% (n = 360,000); inhibition, % at 10 µM; multiplex microsphere protease substrate cleavage, flow cytometry; note: plate controls were buffer without enzyme for full effect and enzyme alone for no effect
Anthrax LF prot: inhibitors of Bacillus anthracis lethal factor protease | actives 0.12% (n = 360,000) | multiplex microsphere protease cleavage assay, LF | AID 588501 | inhibition, % at 10 µM | P15917; note: plate controls were buffer without enzyme for full effect and enzyme alone for no effect
BoNT-F LC inh: BoNT F light chain protease inhibition; Multiplex microsphere protease cleavage assay, flow cytometry; inhibition, % at 10 µM; AID 588497; actives 0.22% (n = 360,000); in the data active = inhibition above about 35%, passing the limit was not always enough; inconclusive = no clear call, values can overlap the other calls; note: plate controls were buffer without enzyme for full effect and enzyme alone for no effect
PfHsp40 yeast: restores yeast growth despite PfHsp40 toxicity; actives 0.68% (n = 340,000); growth rescue, % at 12.5 µM; S. cerevisiae expressing PfHsp40, growth rescue, ATP luminescence; in the data active = growth rescue above about 28%, passing the limit was not always enough; inconclusive = no clear call, values can overlap the other calls;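 note: yeast W303a lacking pdr1 and pdr3 grown in galactose medium; growth measured after three days at 30 °C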
Bead autofluor: counter-screen for toxin protease inhibitors: compound fluorescence; fluorescence intensity (test concentration not listed); compound autofluorescence counterscreen, microsphere flow cytometry; stronger effect = higher value; actives 3.1% (n = 360,000); in the data active = fluorescence intensity above about 16000; inconclusive = no clear call, values can overlap the other calls
MazEF act: MazEF (E. coli) toxin RNase activation; P0AE70; FAM/BHQ RNA-DNA oligo cleavage fluorescence, 5 h; activation, % at 20 µM; actives 0.32% (n = 350,000); AID 504720; in the data active = activation above about 50%
Target sequence (P0AE70 whole entry, looked up): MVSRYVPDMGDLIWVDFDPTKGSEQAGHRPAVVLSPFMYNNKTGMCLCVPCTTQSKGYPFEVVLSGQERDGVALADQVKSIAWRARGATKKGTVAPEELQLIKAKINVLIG
Numbers without * were called inactive; ? = inconclusive; . = no result shown; + = active, no number. Cut-off read from the data, not from the text of the source, unless noted: active = inhibition above about 30%; inconclusive = no clear call, values can overlap the other calls; inactive = below that.

SMILES	BoNT A protease	Anthrax LF prot	BoNT-F LC inh	PfHsp40 yeast	Bead autofluor	MazEF act
COc1ccccc1CC(=O)Nc1ccccc1C(=O)O	0	1	7	-1	10896	-1
CC(=O)Nc1ccc(S(=O)(=O)N2CCN(C)CC2)cc1	-2	0	-4	1	23174*	-12
CCn1c(SCC(N)=O)nc2cc(S(=O)(=O)N3CCOCC3)ccc21	0	0	-1	-2	3502	5
CCCCn1c(N)c(N(CCC(C)C)C(=O)C2CCN(C(=O)c3ccccc3C)CC2)c(=O)[nH]c1=O	15	9	26	0	3233	-13
C=CCn1c(CNC(=O)c2ccco2)nnc1SCC(=O)Nc1cccc(Br)c1	-2	0	-2	2	24230*	5
O=C1/C(=C\c2ccccn2)SC(=S)N1Nc1ncc(C(F)(F)F)cc1Cl	2	0	3	-2	22887*	4
CC1CCCN(c2nc3c(c(=O)n(C)c(=O)n3C)n2CCSc2nc3ccccc3s2)C1 (stereo not drawn)	1	-4	1	-1	20318*	7
O=[N+]([O-])c1ccc(/C=C/c2ccc3cccc(O)c3n2)cc1	-2	-10	-12	0	3168	92*
Cn1c(CCC(=O)OCC(=O)NCc2ccc3c(c2)OCO3)nc(=O)c2ccccc21	0	2	2	1	4423	4
CCN(CCCNC(=O)C1CCC(=O)N1Cc1ccccc1Cl)c1cccc(C)c1 (stereo not drawn)	-17	-4	-25	0	30276*	-6
Cc1ccc(-c2nnc(SCC(=O)CC(=O)Nc3ccccc3)n2-c2ccccc2)cc1	-7	2	-9	1	21966*	-3
Cn1cnnc1SCC(=O)Nc1ccccc1	0	4	-1	-1	5422	6
C[C@]12CC[C@H](O)CC1=C[C@H](O)C1C2CC[C@@]2(C)C1CC[C@@]2(O)C#Cc1ccc(CN)cc1 (stereo partly drawn)	0	-1	-9	0	4063	-12
O=C1C2CC=CCC2C(=O)N1c1ccc(OCC(O)Cn2nnc3ccccc32)cc1 (stereo not drawn)	-5	-4	-9	1	25583*	-2
CCc1cc2c(Nc3ccc(O)cc3)nc(C)nc2s1	?	0	?	22	3826	10
C[n+]1cn(CC(O)COCc2ccccc2)c2ccccc21 (stereo not drawn)	0	0	-2	0	10066	1
CCCC(=O)NC(c1ccc(N(C)C)cc1)c1ccc2cccnc2c1O (stereo not drawn)	-1	5	3	410*	2921	3
CN1C2CCC1/C(=C/c1cccn1C)C(=O)/C2=C\c1cccn1C	15	17	8	2	7871	+
CCCOP(=O)(c1ccc(N(C)C)cc1)C(O)c1ccncc1 (stereo not drawn)	2	-8	3	1	19418*	0
COc1ccc(NC(=O)C2CCCN2S(=O)(=O)c2ccc(C)cc2)cc1 (stereo not drawn)	-4	0	-2	0	17367*	7
Cc1ccc(F)cc1NC(=O)COC(=O)C1CC2CCCC(C1)C2=O (stereo not drawn)	0	-5	-3	.	3847	2
COc1ccc(C(CNC(=O)C(CCSC)NC(=O)c2ccccc2Cl)N2CCCCC2)cc1 (stereo not drawn)	1	-1	1	0	3610	5
CC(C)(C)S(=O)(=O)c1cnc(N2CCCCC2)nc1N	0	4	-3	-1	5940	4
CCCn1c(SCc2nc(-c3cccs3)no2)nnc1-c1ccncc1	-3	0	-5	-1	21415*	1
CCOC(=O)C1CCCN(/C=C2\SC(=S)N(CC)C2=O)C1 (stereo not drawn)	-4	-17	?	1	4002	1
SMILES	BoNT A protease	Anthrax LF prot	BoNT-F LC inh	PfHsp40 yeast	Bead autofluor	MazEF act
Cc1ccc(S(=O)(=O)c2ncccc2[N+](=O)[O-])cc1	-4	-9	?	-1	4284	9
O=C(Nc1ccccc1Cl)c1c(F)c(F)c(F)c(F)c1F	-1	8	-6	-1	3233	-1
O=C(c1ccc(Cl)cc1)c1oc2ccccc2c1CS(=O)c1ccccc1 (stereo not drawn)	-2	-2	-8	7	20280*	-8
CCOC(=O)CSc1nnnn1-c1cc(OC)ccc1OC	0	-2	0	0	16299*	1
CCOc1ccccc1NC(=O)c1ccc(C(=O)Nc2ccccc2OCC)nc1	-2	-10	-6	-1	3699	20
COc1ccccc1NC(=O)c1cc(S(=O)(=O)N2CCC3(CC2)OCCO3)ccc1F	0	0	1	3	20818*	-4
Cc1ccnc(NC(=O)c2cccc(S(=O)(=O)NCc3ccccc3)c2)c1	.	.	.	1	.	2
Cc1ccc(CNC(=O)Nc2ccc(F)cc2)n1C	4	-4	-31	0	4076	6
Cc1cc(NC(=O)CCC(=O)N2CCC3(CC2)OCCO3)no1	-4	-1	-5	-1	23557*	7
CCOC(=O)C1CCN(Cc2nc(-c3ccc(OC)c(OC)c3)no2)CC1	0	-2	12	0	4701	2
COc1cccc(N/C(N)=N/c2nc(C)cc(=O)[nH]2)c1	-1	0	-9	0	3416	8
O=C1CC(c2ccc(O)c(O)c2)Oc2cc(O)cc(O)c21 (stereo not drawn)	0	-10	-10	-1	4065	3
CCOC(=O)N1CCN(c2cc(N)c([N+](=O)[O-])cc2F)CC1	1	0	0	0	20374*	-9
CCOC(=O)c1c(C)c(C(=O)NCc2cccs2)c(C)n1CC	1	-1	2	-1	20405*	-6
O=C(O)c1cc(NN=C2CCN(Cc3ccccc3)CC2)ccc1Cl	7	-5	42*	0	6123	1
CCOC(=O)C(CC)n1cnc2c(nnn2-c2ccc(OC)cc2)c1=O (stereo not drawn)	7	-10	7	1	17635*	1
COc1ccc(NC(=O)COC(=O)c2ccc(OCc3c(C)noc3C)cc2)cc1OC	-1	2	-1	0	21341*	-4
CCOC(=O)CNC(=O)Cn1cnc2c(nnn2-c2cccc(OC)c2)c1=O	-1	-12	-1	-3	3755	13
COc1ccc(S(=O)(=O)N2CCN(C(=O)CC(C)C)CC2)cc1	4	-4	40*	1	2951	10
O=C(CNC(=O)c1ccc(Br)o1)NCc1ccc(Cl)cc1Cl	2	0	6	52*	4952	1
CCC1(c2ccccc2)NC(=O)N(CC(=O)NC2CCCCCC2)C1=O (stereo not drawn)	0	-1	?	-1	5541	3
O=S(=O)(Nc1cccnc1)c1cccc(C(F)(F)F)c1	1	-5	6	-1	9706	4
